A selection: hits, their analogues and other compounds. The true share with any hit is near 4%.
BoNT F protease: BoNT/F light chain protease inhibitors, primary screen, biochemical, flow cytometry, MLPCN library; Botulinum neurotoxin type F light chain protease (Clostridium botulinum); Multiplex microsphere protease cleavage assay; inhibition, % at 10 µM; 360,000 tested, 0.22% active; in the data active means inhibition above about 35%, passing the limit was not always enough; inconclusive means no clear call, values can overlap the other calls
Autofluor counter: counter-screen for toxin protease inhibitors: compound fluorescence. fluorescence intensity (no concentration beside the values). compound autofluorescence counterscreen, microsphere flow cytometry; active compounds read high. 360,000 tested, 3.1% active; in the data active means fluorescence intensity above about 16000; inconclusive means no clear call, values can overlap the other calls
MazEF act: activators of E. coli MazEF toxin-antitoxin RNase, primary screen, biochemical, fluorescence, uHTS; Endoribonuclease toxin MazF (Escherichia coli (strain K12)), P0AE70; FAM/BHQ RNA-DNA oligo cleavage fluorescence, 5 h; activation, % at 20 µM; 350,000 tested, 0.32% active; AID 504720, 2011; in the data active means activation above about 50%
Target sequence (P0AE70 whole entry, looked up): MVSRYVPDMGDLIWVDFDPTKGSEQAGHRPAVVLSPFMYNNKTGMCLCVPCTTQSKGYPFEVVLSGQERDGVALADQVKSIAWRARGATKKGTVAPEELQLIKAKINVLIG
Anthrax LF prot: Bacillus anthracis LF protease inhibitors, primary screen, biochemical, multiplex microsphere, MLPCN library; Lethal factor (Bacillus anthracis), P15917; multiplex microsphere protease cleavage assay; inhibition, % at 10 µM; 360,000 tested, 0.12% active; AID 588501, 2011
BoNT A protease: BoNT/A light chain protease inhibitors, primary screen, biochemical, flow cytometry, MLPCN library. multiplex microsphere protease substrate cleavage. inhibition, % at 10 µM. 360,000 tested, 0.17% active
DUSP3 inh: VHR1 phosphatase inhibitors, primary screen, biochemical, absorbance, uHTS | Dual specificity protein phosphatase 3 (Homo sapiens), P51452 | recombinant VHR phosphatase, pNPP absorbance | inhibition, % at 13.3 µM | 290,000 tested, 0.52% active; in the data active means inhibition above about 50%
Target sequence (P51452 whole entry, looked up): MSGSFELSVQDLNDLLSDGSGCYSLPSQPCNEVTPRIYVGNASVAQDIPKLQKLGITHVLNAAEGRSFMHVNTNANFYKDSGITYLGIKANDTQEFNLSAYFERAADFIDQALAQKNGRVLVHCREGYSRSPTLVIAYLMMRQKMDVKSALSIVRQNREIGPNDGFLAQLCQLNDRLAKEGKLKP
Of the large screens only hits and unclear results are named; the others gave an inactive call. Unless noted, no stated cut-off is given here; in the data, active means inhibition above about 30%; inconclusive means no clear call, values can overlap the other calls; inactive means below that.

CCOC(=O)C1CCCN(c2c(NCCN(CC)c3ccccc3)c(=O)c2=O)C1 (stereo not given)	none
COc1cccc(CC(=O)N[C@@H](CCSC)c2nc3ccccc3[nH]2)c1	none
CCC(C)C(=O)Nc1nc(C)c(-c2csc(Nc3cc(Cl)ccc3OC)n2)s1 (stereo not given)	none
C=CCn1c(O)c(C(CC)=NCCc2ccccc2)c(=O)[nH]c1=O	Autofluor counter 22909, BoNT A protease inconclusive
COc1ccc(C(C#N)CC(=O)c2ccc3c(c2)OCO3)cc1OC (stereo not given)	none (no result: DUSP3 inh)
O=C(Nc1cccc(Cl)c1)c1ccc2c(c1)SC1=NS(=O)(=O)CCN12	MazEF act 135.9
CC1=NN(CCC#N)C(=O)/C1=C/c1ccc(N(C)C)cc1	DUSP3 inh 59.8
O=C(CCCc1nc(-c2ccccc2Cl)no1)NCc1cccnc1	none
COc1ccc(CNc2nc3c(c(=O)n(Cc4ccc(F)cc4)c(=O)n3C)n2C)cc1	Autofluor counter 21752, BoNT A protease inconclusive
Cc1c(C)c2ccc(OCC(=O)N(C)C)c(C)c2oc1=O	none
CC(=O)Nc1ccc(S(=O)(=O)Oc2ccc3c(c2)C(C)=CC(C)(C)N3)cc1	none (no result: BoNT F protease, Autofluor counter, MazEF act, Anthrax LF prot, BoNT A protease)
N/C(=N\OC(=O)c1cccc(Br)c1)c1ccc(Br)cc1	none
CC1CC(C)CN(C(=O)c2ccc(NC(=O)c3ccc(=O)[nH]c3)cc2)C1 (stereo not given)	none
O=C(CSCc1cccc(Br)c1)N=Nc1c(O)[nH]c2ccccc12	none
CC(=O)Nc1ccc(NS(=O)(=O)c2cccc3nonc23)cc1	DUSP3 inh 57.5
CC(C)c1nnc(SCc2ccc(CSc3nnc(C(C)C)n3N)cc2)n1N	none
Cc1cccc(CN2C(=O)N/C(=C/c3ccc(C)s3)C2=O)c1	MazEF act 189.5
CC(=O)Nc1cccc(NC(=O)CCc2ccccc2)c1	none
CC(=O)C1=C(c2cccc([N+](=O)[O-])c2)N(C(C)=O)n2c(C)nnc2S1	MazEF act 52
Cn1ccc2c(-c3cccc(C=O)c3F)cc3c(c21)C1CCC3C1 (stereo not given)	none (no result: MazEF act, DUSP3 inh)
CN1CCN(C(=O)c2ccc(COc3cc(Cl)ccc3Cl)o2)CC1	none
Cc1cc(C)cc(N(CCC#N)C(=O)COC(=O)C2CCN(S(=O)(=O)c3ccc(C)c(C)c3)CC2)c1	none (no result: DUSP3 inh)
CCOc1ccc(S(=O)(=O)NCC2CCCO2)cc1NC(=O)c1ccccc1F (stereo not given)	none
CC1=C(C(=O)N2CCOCC2)C(c2ccc(OC(F)F)cc2)NC(=S)N1c1ccccc1 (stereo not given)	DUSP3 inh 53
Cc1[nH]c2ccccc2c1/C=N/NC(=O)c1ccc(N)cc1	DUSP3 inh 58
Cc1ccccc1CC(=O)N(CCN(C)C)CC1CCCN(Cc2ccccc2F)C1 (stereo not given)	none
CCCCNC(=O)c1onc(CCl)c1C(=O)OC	none
C/C(=N\NC(=O)c1ccccc1)c1ccc2c(c1)OCO2	Autofluor counter 22585
COc1ccc(C2NC3=C(CCCC3)C(C#N)(C#N)C2(C#N)C#N)cc1 (stereo not given)	none (no result: BoNT F protease, Autofluor counter, MazEF act, Anthrax LF prot, BoNT A protease)
CCCN1CNC(=S)N(c2cccc(C)c2C)C1	BoNT A protease inconclusive
Cc1ccc(NC(=S)NNC(=O)c2ccco2)cc1	Autofluor counter 21506
O=C(Cn1nc(-c2ccccc2)ccc1=O)NCCN1CCN(c2cccc(Cl)c2)CC1	Autofluor counter 21385
COc1ccc(OCCC(=O)OCC(=O)NC(=O)NC(C)C)cc1	none (no result: BoNT F protease, Autofluor counter, Anthrax LF prot, BoNT A protease)
Clc1nc(-c2ccccc2)cc(-c2ccc(Br)cc2)n1	Autofluor counter 23930 (no result: DUSP3 inh)
CCN(CC)c1ccc(N)cc1	MazEF act 99 (no result: DUSP3 inh)
CCC(=O)Nc1ccccc1C(=O)OCc1ccc(C(=O)c2ccccc2)cc1	Autofluor counter 20219
CCOC(=O)c1cnn(-c2nc(-c3cccc(F)c3)cs2)c1C(F)(F)F	Autofluor counter 19380
C=CCn1nc2n(c1=O)-c1ccccc1SC2	none
O=S1(=O)C[C@@H](O)[C@@H](Nc2ccccc2)C1	none (no result: BoNT F protease, Autofluor counter, Anthrax LF prot, BoNT A protease)
O=C(NN=C1CCN(Cc2ccccc2)CC1)C(O)c1ccccc1 (stereo not given)	none
Clc1cccc(Cl)c1CSc1cc2c(nn1)-c1ccccc1CC2	Autofluor counter 22710
Cc1noc(/C=C/c2ccco2)c1S(=O)(=O)N1CCC(C(=O)NC(C)c2ccccc2)CC1 (stereo not given)	DUSP3 inh 50
CCOC(=O)C1=C(C)N=C2SC(C(=O)OC)=CC(=O)N2C1c1ccc(F)cc1 (stereo not given)	none
COC(=O)c1sc(NC(=O)COc2ccc(C)cc2)nc1C	Autofluor counter 20397
CNC(=O)NC(=O)CSc1nc(-c2cccs2)c(C#N)c(=O)[nH]1	none
O=C(Cn1nc(-c2ccccc2)ccc1=O)NCCN1CCN(Cc2ccccc2)CC1	none
Cc1noc(C)c1CSc1nnc(-c2ccccc2)n1N	none
CC1CN=C(N(Cc2ccccc2)C(=O)Nc2ccccc2)S1 (stereo not given)	Autofluor counter inconclusive
Fc1ccccc1COc1cccc(/C=N/n2cnnc2)c1	Autofluor counter 24150
Cc1c(NC(=O)C(C)OC(=O)C(NC(=O)c2ccco2)C(C)C)c(=O)n(-c2ccccc2)n1C (stereo not given)	Autofluor counter 22112, BoNT A protease inconclusive
O=C1CC(N2CCN(c3ccccc3)CC2)C(=O)N1c1cccc(Cl)c1 (stereo not given)	none
CCOc1ccccc1-c1n[nH]c(=S)o1	Autofluor counter 17280
COc1cc(S(=O)(=O)N2CCN(c3ccccc3F)CC2)ccc1Cl	Autofluor counter 20773
CN(C(=O)c1cn2ccccc2n1)c1c(N)n(Cc2ccccc2)c(=O)[nH]c1=O	none (no result: DUSP3 inh)
Cc1ccc(S(=O)(=O)N(CC(=O)NCCSCc2ccco2)c2ccc(F)cc2)cc1	none (no result: BoNT F protease, Autofluor counter, MazEF act, Anthrax LF prot, BoNT A protease)
CCc1ccccc1NC(=O)Cn1nc(C(F)(F)F)cc1C1CC1	Autofluor counter 16270, BoNT A protease inconclusive
COc1cc(/C=C2/SC(=S)N(CC(=O)Nc3cccnc3)C2=O)cc(OC)c1OC	BoNT A protease 31
O=C(Nc1cccc(-c2nc3ccccc3[nH]2)c1)c1ccco1	Autofluor counter 25261
Cc1cc(C(=O)Nc2ccon2)c(C)o1	none
Cc1ccc(C(=O)NCC(=O)OCC(=O)Nc2ccc(Cl)cc2C(F)(F)F)cc1C	BoNT F protease 38
CCN1CCN(S(=O)(=O)c2ccc(Cl)c(C(=O)Nc3nnc(C)s3)c2)CC1	Autofluor counter inconclusive (no result: DUSP3 inh)
O=C1C(=Cc2ccc(Br)o2)C(=O)c2ccccc21	BoNT F protease 34
COc1cccc(C(=O)Nc2ncc3c(n2)CC(C)CC3=O)c1 (stereo not given)	Autofluor counter 24790
Cc1cc(-c2cccc(Br)c2)c(C#N)c(N)n1	none

Source: PubChem (several laboratories)
